# Screens deposited in PubChem by National Center for Advancing Translational Sciences (NCATS).
# Pf growth 96h: Primary qHTS for delayed death inhibitors of the malarial parasite plastid, 96 hour incubation. hit rate 6.9% among 320,000. P. falciparum luciferase reporter growth, 96 h. AID 504834, 2011. Potency, µM (top dose mostly 28.7 µM), for inactives: at the top dose activity change, negative = inhibition, actives largely listed as inhibitors; also: potency is read from the fitted curve at half-maximal effect; % is scaled to controls: 0 for no effect and ±100 for the full control effect
#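 P. falciparum expressing integrated firefly luciferase grown in erythrocytes (2% hematocrit, 0.05% parasitemia final) with compounds for 96 hours at 37 C, 5% CO2. Growth inhibition read as loss of luminescence after adding luciferase detection reagent.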
# LmPK inh: qHTS Assay for Inhibitors of Leishmania Mexicana Pyruvate Kinase (LmPK). hit rate 0.37% among 290,000. AID 1721, 2009. Q27686. Potency, µM (series often up to 57.5 µM), inactives show top-dose activity change, negative = inhibition, most hits filed as inhibitors. purified LmPK, Kinase-Glo ATP luminescence, 1 h; also: potency is read from the fitted curve at half-maximal effect; % is scaled to controls: 0 for no effect and ±100 for the full control effect
# Target sequence (Q27686 whole entry, looked up): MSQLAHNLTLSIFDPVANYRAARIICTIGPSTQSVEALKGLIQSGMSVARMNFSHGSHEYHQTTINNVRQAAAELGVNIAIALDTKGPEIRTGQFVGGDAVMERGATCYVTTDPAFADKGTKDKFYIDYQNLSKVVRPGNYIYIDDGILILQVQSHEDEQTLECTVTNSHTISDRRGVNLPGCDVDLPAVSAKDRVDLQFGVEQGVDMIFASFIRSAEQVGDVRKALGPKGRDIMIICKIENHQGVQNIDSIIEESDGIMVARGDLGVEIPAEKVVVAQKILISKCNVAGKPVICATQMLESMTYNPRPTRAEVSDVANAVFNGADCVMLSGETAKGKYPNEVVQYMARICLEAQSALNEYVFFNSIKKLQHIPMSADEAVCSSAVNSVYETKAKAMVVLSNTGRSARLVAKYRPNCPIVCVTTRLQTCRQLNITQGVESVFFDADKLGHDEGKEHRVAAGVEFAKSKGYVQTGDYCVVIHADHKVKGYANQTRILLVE
#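 In 50 mM imidazole pH 7.2 with 7 mM MgCl2, LmPK (0.1 nM) turned over PEP (0.5 mM) and ADP (0.1 mM) for 1 h at room temperature. Luciferase read-out of ATP.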
# Pf growth 48h: Primary qHTS for delayed death inhibitors of the malarial parasite plastid, 48 hour incubation | P. falciparum luciferase growth in erythrocytes, 48 h | Potency, µM (series often up to 28.7 µM), inactives show top-dose activity change, negative = inhibition, hits mostly inhibitors | hit rate 5.9% among 310,000; also: potency is read from the fitted curve at half-maximal effect; % is scaled to controls: 0 for no effect and ±100 for the full control effect
#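 Read-out is firefly luciferase luminescence from an integrated reporter in P. falciparum, so falling signal marks reduced parasite growth. Infected erythrocytes were at 2% hematocrit and 0.1% parasitemia (final) in Albumax-supplemented RPMI 1640.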
# Shiga toxin inh: A qHTS for Small Molecule Inhibitors of Shiga Toxin. Vero cells, Shiga toxin protein synthesis inhibition reporter. inhibition, % at 38.7 µM. hit rate 9.2% among 290,000; in the data active = inhibition mostly above about 28%, no sharp cut-off; inactive = mostly below about 43%; also: 0% is about no effect
# CHX counter: Cycloheximide Counterscreen for Small Molecule Inhibitors of Shiga Toxin | max response, % | cell reporter, cycloheximide protein synthesis inhibition counterscreen | hit rate 12% among 300,000 | AID 2314, 2010; in the data active = max response mostly above about 13%, no sharp cut-off; inactive = mostly below about 14%; also: read at 38.3 µM for the half of the compounds with a filed dose; 0% is about no effect
# Active calls of the source: *; ? = inconclusive; nt = not tested or not shown; + = active, no number; [ ] = dose if it differs, or a comment. Shown are actives, neighbours in structure and some others; about 22% of the full set was active somewhere. Unless noted, calls follow the shape of the dose curve; as a rule, active = well fitted inhibition curve with a large enough effect; inconclusive = small, poorly fitted or top-dose-only effect, or another doubt; inactive = no such curve, though single readings can be large or run the other way.
SMILES,Pf growth 96h,LmPK inh,Pf growth 48h,Shiga toxin inh,CHX counter
COc1cc(OC)c(NC(=O)CSc2nc3ccncc3[nH]2)cc1Cl,3%,nt,-1%,nt,nt
Cc1cccc(NS(=O)(=O)c2c(C)nc3scc(C)n3c2=O)c1,16%,0%,?,-8,-2
COc1ccccc1CNC(=O)COc1cc2c(c3oc(=O)cc(C)c13)CCC(C)(C)O2,3.7µM*,-8%,?,-4,-3
COc1ccc(Nc2cc(Nc3ccc(OC)cc3)ncn2)cc1,-28%,0%,-7%,-4,7
COc1ccc(C(CC(=O)NCc2ccccc2)C(C)C)cc1 (configuration not stated),?,3%,-9%,-5,7
Cc1ccccc1CN1CCN(S(=O)(=O)c2ccc(Cl)s2)CC1,13µM*,-1%,13%,16,-3
Cc1cc(O)c(-c2cc(C(=O)Nc3sc4c(c3C(=O)NCc3ccco3)CCC4)[nH]n2)cc1C,1.9µM*,-2%,1.2µM*,-7,-2
CCS(=O)(=O)N1Cc2ccccc2CC1C(=O)N(C)Cc1ccc(OC)c(F)c1 (configuration not stated),?,3%,-29%,3,11
COc1ccccc1CN(C)C(=O)CN1CCN(C(=O)c2cccs2)CC1,-27%,nt,?,nt,nt
CC(=O)c1ccc(OCc2cc(C(=O)NCC3CCCCO3)no2)cc1 (configuration not stated),58%,-4%,-25%,46*,25*
CCOc1ccccc1OCCn1nc2ccccc2n1,?,-2%,-8%,40,2
COc1cccc2oc(SC)cc(=O)c12,nt,nt,nt,+,30
CCOc1cc(N)c(Cl)cc1C(=O)NCC1CN(Cc2ccc(F)cc2)CCO1 (configuration not stated),6µM*,nt,7.6µM*,-2,-4
CCc1ccc(N(C(=O)Cn2nnc(-c3ccccc3)n2)C(C(=O)NC2CCCCC2)c2ccccn2)cc1 (configuration not stated),419%,4%,12%,45,7
CCN(CC)CCCNC(=O)c1cc(Nc2ccc(OC)cc2)nc2ccccc12,3%,3%,?,-9,-9
CN(CCO)CCC(=O)NC1(C)CS(=O)(=O)CC1S(=O)(=O)O (configuration not stated),45%,-4%,-3%,1,-4
CC12COC3(C(N)=O)CC1CCC32C (configuration not stated),24%,2%,-9%,-12,-1
O=[N+]([O-])c1ccc(N2CCN(C(=S)NC3CCCCC3)CC2)cc1,121%,1%,0.52µM*,-2,6
CCN(CC)C(=O)CSc1nc2ccccc2c(=O)n1OC,13µM*,-4%,-23%,-19,2
O=C1c2ccc([N+](=O)[O-])cc2NC(c2ccco2)N1/N=C/c1ccco1 (configuration not stated),?,3%,33%,31*,15*
Cc1ccc2cc(CCNC(=O)c3ccc(S(=O)(=O)N4CCOCC4)cc3)c(=O)[nH]c2c1,13µM*,0%,?,1,-5
O=S(=O)(c1ccc(F)cc1)N1CCC2(CC1)OCCN2S(=O)(=O)c1cccs1,?,nt,-27%,nt,nt
COC(=O)c1cc(C(=O)Nc2cccc(C)n2)cc([N+](=O)[O-])c1,47%,3%,34%,-6,-2
CCc1ccc2c(c1)C(O)(CC(=O)c1cccs1)C(=O)N2 (configuration not stated),10%[1.15 µM],-2%,0%,-9,-5
Cc1cc(S(=O)(=O)Nc2cccc([N+](=O)[O-])c2)c(C)s1,2.1µM*,7%,-4%,-6,-2
SMILES,Pf growth 96h,LmPK inh,Pf growth 48h,Shiga toxin inh,CHX counter
Cc1cccc(NC(=O)COc2coc(CN3CCN(c4ccccc4)CC3)cc2=O)c1C,?,nt,9.3µM*,nt,nt
COc1cccc(Nc2nc(-c3sc(NC(=O)c4ccccc4)nc3C)cs2)c1,4.1µM*,-2%,5.2µM*,71*,13
CC(=O)n1nc(-c2ccccc2)nc1NCc1ccc(N(C)C)cc1,?,0%,37%,68*,45*
CCOc1ccc(N2CC(C(=O)Nc3cc(OCC)c(N4CCOCC4)cc3OCC)CC2=O)cc1 (configuration not stated),0%,nt,?,nt,nt
COc1cc(/C=N/NC(=O)c2cccc([N+](=O)[O-])c2)ccc1OCc1ccc(C)cc1,0%,-1%,12%,62*,22*
Cc1cccc(NC(=O)Cc2coc3ccc4ccccc4c23)n1,nt,6%,?,-8,-2
CN(CC(=O)Nc1cccc(F)c1)C(=O)CCNC(=O)c1ccc(Br)cc1,-8%,-1%,12%,36,22*
